{
  "source": "the supplement of paper PMC8728848",
  "experiment_in_all_cases": "glycan array binding signal (z-score within array); higher = stronger binding",
  "conditions_in_all_cases": "glycan notation: IUPAC condensed, linker removed",
  "key": {"[1]": {"target": "Fuc(a1-2)Gal(b1-3)GalNAc(b1-3)Gal", "summary_of_the_method": "(§1)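 Glycan array binding is given as a within-array Z-score, which can be read as non-binding when negative. The arrays, 3228 of them, came from the Consortium for Functional Glycomics database and were retained only where the protein sequence was available. Z-scores were averaged across arrays of the same protein sequence at different concentrations or buffers and across linkers.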"}, "[2]": {"target": "Fuc(a1-2)Gal(b1-3)GlcNAc(b1-3)[Gal(b1-4)GlcNAc(b1-6)]Gal(b1-4)Glc", "summary_of_the_method": "as §1"}, "[3]": {"target": "Fuc(a1-2)Gal(b1-3)GlcNAc6S", "summary_of_the_method": "as §1"}, "[4]": {"target": "Fuc(a1-2)Gal(b1-4)GlcNAc(b1-2)[Fuc(a1-2)Gal(b1-4)GlcNAc(b1-4)]Man(a1-3)[Fuc(a1-2)Gal(b1-4)GlcNAc(b1-2)Man(a1-6)]Man(b1-4)GlcNAc(b1-4)GlcNAc", "summary_of_the_method": "as §1"}, "[5]": {"target": "Fuc(a1-2)Gal6S(b1-3)GlcNAc", "summary_of_the_method": "as §1"}, "[6]": {"target": "Fuc(a1-2)[Gal(a1-3)]Gal(b1-3)GlcNAc", "summary_of_the_method": "as §1"}, "[7]": {"target": "Fuc(a1-2)[GalNAc(a1-3)]Gal(b1-4)GlcNAc(b1-3)Gal(b1-4)GlcNAc", "summary_of_the_method": "as §1"}, "[8]": {"target": "Fuc(a1-3)[Gal(b1-4)]GlcNAc(b1-2)Man(a1-3)[Fuc(a1-3)[Gal(b1-4)]GlcNAc(b1-2)Man(a1-6)]Man(b1-4)GlcNAc(b1-4)GlcNAc", "summary_of_the_method": "as §1"}, "[9]": {"target": "Fuc(a1-3)[GalNAc(b1-4)]GlcNAc", "summary_of_the_method": "as §1"}, "Fuc(a1-4)GlcNAc": {"target": "Fuc(a1-4)GlcNAc", "summary_of_the_method": "as §1"}, "Gal(a1-3)Gal": {"target": "Gal(a1-3)Gal", "summary_of_the_method": "as §1"}, "[10]": {"target": "Gal(a1-3)Gal(b1-3)GlcNAc(b1-3)GalNAc", "summary_of_the_method": "as §1"}, "[11]": {"target": "Gal(a1-3)Gal(b1-4)[Fuc(a1-3)]GlcNAc", "summary_of_the_method": "as §1"}, "Gal(a1-4)Gal(b1-4)GlcNAc": {"target": "Gal(a1-4)Gal(b1-4)GlcNAc", "summary_of_the_method": "as §1"}, "Gal(b1-3)GalNAc(b1-3)Gal": {"target": "Gal(b1-3)GalNAc(b1-3)Gal", "summary_of_the_method": "as §1"}, "[12]": {"target": "Gal(b1-3)GalNAc(b1-4)Gal(b1-4)Glc", "summary_of_the_method": "as §1"}, "[13]": {"target": "Gal(b1-3)GalNAc(b1-4)[Neu5Ac(a2-3)]Gal(b1-4)Glc", "summary_of_the_method": "as §1"}, "[14]": {"target": "Gal(b1-3)GlcNAc(a1-6)Gal(b1-4)GlcNAc", "summary_of_the_method": "as §1"}, "[15]": {"target": "Gal(b1-3)GlcNAc(b1-2)Man(a1-3)[Gal(b1-3)GlcNAc(b1-2)Man(a1-6)]Man(b1-4)GlcNAc(b1-4)GlcNAc", "summary_of_the_method": "as §1"}, "[16]": {"target": "Gal(b1-3)GlcNAc(b1-2)Man(a1-3)[Gal(b1-3)GlcNAc(b1-2)Man(a1-6)]Man(b1-4)GlcNAc(b1-4)[Fuc(a1-6)]GlcNAc", "summary_of_the_method": "as §1"}, "[17]": {"target": "Gal(b1-3)GlcNAc(b1-6)[Gal(b1-3)]GalNAc", "summary_of_the_method": "as §1"}, "[18]": {"target": "Gal(b1-3)[Neu5Ac(b2-6)]GalNAc", "summary_of_the_method": "as §1"}, "Gal(b1-4)GlcNAc": {"target": "Gal(b1-4)GlcNAc", "summary_of_the_method": "as §1"}, "[19]": {"target": "Gal(b1-4)GlcNAc(b1-2)Man(a1-3)[Man(a1-6)]Man(b1-4)GlcNAc(b1-4)GlcNAc", "summary_of_the_method": "as §1"}, "[20]": {"target": "Gal(b1-4)GlcNAc(b1-2)[Gal(b1-4)GlcNAc(b1-4)]Man(a1-3)[GlcNAc(b1-4)][Gal(b1-4)GlcNAc(b1-2)[Gal(b1-4)GlcNAc(b1-6)]Man(a1-6)]Man(b1-4)GlcNAc(b1-4)GlcNAc", "summary_of_the_method": "as §1"}, "[21]": {"target": "Gal(b1-4)GlcNAc(b1-3)Gal(b1-4)GlcNAc(b1-3)Gal(b1-4)GlcNAc(b1-3)Gal(b1-4)GlcNAc(b1-3)Gal(b1-4)GlcNAc(b1-2)Man(a1-3)[Gal(b1-4)GlcNAc(b1-3)Gal(b1-4)GlcNAc(b1-3)Gal(b1-4)GlcNAc(b1-3)Gal(b1-4)GlcNAc(b1-3)Gal(b1-4)GlcNAc(b1-2)Man(a1-6)]Man(b1-4)GlcNAc(b1-4)[Fuc(a1-6)]GlcNAc", "summary_of_the_method": "as §1"}, "[22]": {"target": "Gal3S(b1-4)[Fuc(a1-3)]GlcNAc", "summary_of_the_method": "as §1"}, "GalNAc(a1-3)GalNAc": {"target": "GalNAc(a1-3)GalNAc", "summary_of_the_method": "as §1"}, "[23]": {"target": "GalNAc(a1-3)GalNAc(b1-3)Gal(a1-4)Gal(b1-4)GlcNAc", "summary_of_the_method": "as §1"}, "GlcA(b1-3)Gal": {"target": "GlcA(b1-3)Gal", "summary_of_the_method": "as §1"}, "[24]": {"target": "GlcNAc(a1-4)Gal(b1-4)GlcNAc", "summary_of_the_method": "as §1"}, "[25]": {"target": "GlcNAc(b1-2)[GlcNAc(b1-4)]Man(a1-3)[GlcNAc(b1-2)Man(a1-6)]Man(b1-4)GlcNAc(b1-4)GlcNAc", "summary_of_the_method": "as §1"}},
  "note": "The sample as a whole holds a higher share of the strongest signals than the screen did.",
  "data": [
    {"binder": "UDA (Urtica dioica), P11218 (protein) MMMRFLSAVVIMSSAMAVGLVSAQRCGSQGGGGTCPALWCCSIWGWCGDSEPYCGRTCENKCWSGERSDHRCGAAVGNPPCGQDRCCSVHGWCGGGNDYCSGSKCQYRCSSSVRGPRVALSGNSTANSIGNVVVTEPLFDQMFSHRKDCPSQGFYSYHSFLVAAESFPAFGTIGDVATRKREVAAFLAHISQATSGERSDVENPHAWGLCHINTTTVTENDFCTSSDWPCAAGKKYSPRGPIQLTHNFNYGLAGQAIGEDLIQNPDLVEKDPIISFKTALWFWMSQHDNKPSCHDIVLNANSAANRIPNKGVIGNIISRAFGHDDFAVRSSSIGFYKRYCDMLGVSYGHDLKYWFDNTPSSEFQRIQMRVAA", "values": [
      {"measurement": "glycan array binding signal (z-score)", "setting": "[1]", "result": -0.215},
      {"measurement": "glycan array binding signal (z-score)", "setting": "[2]", "result": -0.109},
      {"measurement": "glycan array binding signal (z-score)", "setting": "[3]", "result": -0.182},
      {"measurement": "glycan array binding signal (z-score)", "setting": "[4]", "result": -0.161},
      {"measurement": "glycan array binding signal (z-score)", "setting": "[5]", "result": -0.184},
      {"measurement": "glycan array binding signal (z-score)", "setting": "[6]", "result": -0.167},
      {"measurement": "glycan array binding signal (z-score)", "setting": "[7]", "result": -0.054},
      {"measurement": "glycan array binding signal (z-score)", "setting": "[8]", "result": -0.165},
      {"measurement": "glycan array binding signal (z-score)", "setting": "[9]", "result": -0.172},
      {"measurement": "glycan array binding signal (z-score)", "setting": "Fuc(a1-4)GlcNAc", "result": -0.178},
      {"measurement": "glycan array binding signal (z-score)", "setting": "Gal(a1-3)Gal", "result": -0.189},
      {"measurement": "glycan array binding signal (z-score)", "setting": "[10]", "result": -0.177},
      {"measurement": "glycan array binding signal (z-score)", "setting": "[11]", "result": -0.183},
      {"measurement": "glycan array binding signal (z-score)", "setting": "Gal(a1-4)Gal(b1-4)GlcNAc", "result": -0.101},
      {"measurement": "glycan array binding signal (z-score)", "setting": "Gal(b1-3)GalNAc(b1-3)Gal", "result": -0.178},
      {"measurement": "glycan array binding signal (z-score)", "setting": "[12]", "result": -0.186},
      {"measurement": "glycan array binding signal (z-score)", "setting": "[13]", "result": -0.189},
      {"measurement": "glycan array binding signal (z-score)", "setting": "[14]", "result": -0.166},
      {"measurement": "glycan array binding signal (z-score)", "setting": "[15]", "result": 0.04},
      {"measurement": "glycan array binding signal (z-score)", "setting": "[16]", "result": -0.156},
      {"measurement": "glycan array binding signal (z-score)", "setting": "[17]", "result": -0.177},
      {"measurement": "glycan array binding signal (z-score)", "setting": "[18]", "result": -0.187},
      {"measurement": "glycan array binding signal (z-score)", "setting": "Gal(b1-4)GlcNAc", "result": 0.006},
      {"measurement": "glycan array binding signal (z-score)", "setting": "[19]", "result": 4.63},
      {"measurement": "glycan array binding signal (z-score)", "setting": "[20]", "result": -0.17},
      {"measurement": "glycan array binding signal (z-score)", "setting": "[21]", "result": 1.52},
      {"measurement": "glycan array binding signal (z-score)", "setting": "[22]", "result": -0.184},
      {"measurement": "glycan array binding signal (z-score)", "setting": "GalNAc(a1-3)GalNAc", "result": -0.191},
      {"measurement": "glycan array binding signal (z-score)", "setting": "[23]", "result": -0.177},
      {"measurement": "glycan array binding signal (z-score)", "setting": "GlcA(b1-3)Gal", "result": -0.173},
      {"measurement": "glycan array binding signal (z-score)", "setting": "[24]", "result": 0.188},
      {"measurement": "glycan array binding signal (z-score)", "setting": "[25]", "result": 0.083}
    ]}
  ]
}
